Laboratory results reported in PubChem BioAssay.
Activity calls are given as the source filed them.

Legend:
[1] = binders of probe aFSTL3 on microarray, primary screen, stem cell growth factor project, biochemical, small-molecule microarray, fluorescence 635/667 (AID 1064); settings: higher = more signal;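 further: measures binding of the biotinylated anti-FSTL3 antibody to printed compounds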
[2] = binders from COS7 lysate, DM2A8 probe, primary screen, torsin A project, cell lysate, small-molecule microarray, fluorescence 635/667 (AID 1065); settings: higher = more signal, COS7 lysate expressing mutant human TOR1A
[3] = binders of probe aFGF2 on microarray, primary screen, stem cell growth factor project, biochemical, small-molecule microarray, fluorescence 635/667 (AID 1067); settings: higher = more signal;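 further: measures binding of biotinylated aFGF2 protein to printed compounds on slides; z-score merges feature fluorescence and signal-to-noise across triplicate slides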
[4] = binders of probe aFGF10 on microarray, primary screen, stem cell growth factor project, biochemical, small-molecule microarray, fluorescence 635/667 (AID 1071); settings: higher = more signal;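 further: score merges 667 nm spot intensity and signal to noise from triplicate slides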
[5] = biological target: Neurogenic locus notch homolog protein 2 (Homo sapiens) (UniProt Q04721); experiment: Notch2 binders on small-molecule microarrays, primary screen, biochemical, small-molecule microarray, 635 nm fluorescence, stem cell growth factors (AID 1073); settings: Notch2 binding, higher = more signal
[6] = biological target: Pro-neuregulin-1, membrane-bound isoform (Homo sapiens) (UniProt Q02297); experiment: NRG1 binders on small-molecule microarrays, primary screen, psychiatric disease protein project, biochemical, small-molecule microarray, fluorescence 635/667 (AID 1075); settings: NRG1 binding, 635 nm fluorescence, higher = more signal;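 further: score combines 667 nm spot fluorescence with signal to noise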
Chain of Pro-neuregulin-1, membrane-bound isoform (Homo sapiens) (Q02297 whole entry, looked up, the tested form may be a part, canonical isoform): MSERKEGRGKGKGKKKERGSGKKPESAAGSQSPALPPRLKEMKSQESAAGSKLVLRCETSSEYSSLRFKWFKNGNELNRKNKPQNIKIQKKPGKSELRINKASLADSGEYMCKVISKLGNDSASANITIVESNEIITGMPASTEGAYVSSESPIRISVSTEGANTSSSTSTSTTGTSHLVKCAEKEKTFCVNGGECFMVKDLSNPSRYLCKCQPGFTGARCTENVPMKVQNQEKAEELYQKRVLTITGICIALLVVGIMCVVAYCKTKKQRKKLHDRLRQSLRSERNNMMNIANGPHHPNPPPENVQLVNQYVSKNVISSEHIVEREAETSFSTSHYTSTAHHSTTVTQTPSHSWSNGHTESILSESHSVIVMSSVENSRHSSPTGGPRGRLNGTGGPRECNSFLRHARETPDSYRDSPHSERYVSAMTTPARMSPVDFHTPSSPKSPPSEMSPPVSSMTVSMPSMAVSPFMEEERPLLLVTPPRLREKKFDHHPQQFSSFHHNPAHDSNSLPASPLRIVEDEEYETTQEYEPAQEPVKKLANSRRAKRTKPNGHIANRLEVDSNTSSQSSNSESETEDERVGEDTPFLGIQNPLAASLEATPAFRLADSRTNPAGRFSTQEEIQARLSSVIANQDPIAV

[7] = test system: Neuregulin-1 EGF-like domain; experiment: binders of neuregulin-1 EGF-like domain, primary screen, biochemical, small-molecule microarray, 635 nm fluorescence (AID 1081); settings: small-molecule microarray binding, higher = more signal;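 further: binding of the protein to compounds printed on small-molecule microarray slides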
[8] = FRG1 promoter luciferase signal modulators, primary screen, FRG1 inhibition for FSHD, cell-based, C2C12 myotubes, firefly/Renilla luciferase, luminescence (AID 1084); settings: higher = more signal, called active from +8 up or from −8 down
[9] = binders of probe aFST on microarray, primary screen, stem cell growth factor project, biochemical, small-molecule microarray, fluorescence 635/667 (AID 1086); settings: higher = more signal;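 further: score merges 667 nm fluorescence with signal-to-noise of each printed compound spot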
[10] = binders of probe aHhip on microarray, primary screen, stem cell growth factor project, biochemical, small-molecule microarray, fluorescence 635/667 (AID 1087); settings: higher = more signal;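 further: score merges spot fluorescence at 667nm with spot signal to noise ratio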
[11] = test system: PRMT1 (protein arginine N-methyltransferase 1); experiment: PRMT1 binders on small-molecule microarrays, primary screen, biochemical, small-molecule microarray, 635 nm fluorescence (AID 1088); settings: small-molecule microarray binding, higher = more signal;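 further: binding of Prmt1 protein to compounds spotted on small-molecule microarray slides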
[12] = yeast growth modulation, basal conditions, primary screen, YJM789 clinical isolate, OD600, 24 h (AID 1089);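 further: growth of clinical yeast isolate S. cerevisiae YJM 789 seeded 1000 cells per well; test concentration not given here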; settings: S. cerevisiae YJM789 growth, higher = more signal, called active from +8 up or from −8 down
[13] = fission yeast growth modulation, primary screen, strain 972, OD600, 24 h, no modulator (AID 1090);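 further: basal condition with compound alone and no growth modifier present; test concentration not given here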; settings: S. pombe 972 growth, higher = more signal, called active from +8 up or from −8 down
[14] = S. cerevisiae growth modulation with rapamycin, primary screen, strain BY4716, OD600, 96 h (AID 1091); settings: higher = more signal, called active from +8 up or from −8 down; further: test concentration not given here
[15] = biological target: Torsin-1A-interacting protein 2 (Homo sapiens) (UniProt Q8NFQ8); experiment: LULL1 binders on small-molecule microarray, primary screen, cell lysate, human LULL1 lysate, 635/667 nm fluorescence (AID 1092); settings: hLULL1 lysate binding, 635 nm fluorescence, higher = more signal;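 further: probe is lysate of COS7 cells overexpressing human LULL1; score merges per-feature 667 nm fluorescence with signal-to-noise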
Chain of Torsin-1A-interacting protein 2 (Homo sapiens) (Q8NFQ8 whole entry, looked up): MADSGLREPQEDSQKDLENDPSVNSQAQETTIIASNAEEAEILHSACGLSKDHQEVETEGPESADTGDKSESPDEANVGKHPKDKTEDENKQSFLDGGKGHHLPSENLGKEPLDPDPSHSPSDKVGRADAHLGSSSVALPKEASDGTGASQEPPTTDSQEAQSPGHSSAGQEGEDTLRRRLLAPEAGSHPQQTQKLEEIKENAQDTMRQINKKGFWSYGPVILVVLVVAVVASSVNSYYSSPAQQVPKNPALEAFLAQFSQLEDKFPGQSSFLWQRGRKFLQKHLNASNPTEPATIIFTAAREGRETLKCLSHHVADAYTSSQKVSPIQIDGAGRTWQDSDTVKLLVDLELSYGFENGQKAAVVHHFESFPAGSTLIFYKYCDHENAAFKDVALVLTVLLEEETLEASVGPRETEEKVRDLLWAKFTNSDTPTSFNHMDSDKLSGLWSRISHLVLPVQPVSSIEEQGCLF

[16] = E. coli growth modulation, two-sided OD650, primary screen, E. coli filamentation project, strain DRC41, 24 h (AID 1093); settings: OD650, 24 h, higher = more signal, called active from +8 up or from −8 down;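 further: MC1000 strain lacking acrAB efflux and sulA so SOS filamentation is blocked; test concentration not given here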
[17] = small-molecule microarray binders of probe aLefty2, primary screen, biochemical, biotinylated probe, 635/667 nm fluorescence (AID 1094); settings: higher = more signal;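 further: score merges spot fluorescence near 667 nm with spot signal-to-noise ratio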
[18] = test system: Noggin (protein binding on small-molecule microarray); experiment: Noggin binders on small-molecule microarray, primary screen, biochemical, 635/667 nm fluorescence (AID 1095); settings: 635 nm fluorescence, higher = more signal;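 further: score merges 667 nm feature fluorescence with signal to noise over triplicate slides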
[19] = biological target: Neurogenic locus notch homolog protein 3 (Homo sapiens) (UniProt Q9UM47); experiment: NOTCH3 binders on small-molecule microarray, primary screen, biochemical, 635/667 nm fluorescence (AID 1096); settings: NOTCH3 binding, 635 nm fluorescence, higher = more signal
Chain of Neurogenic locus notch homolog protein 3 (Homo sapiens) (Q9UM47 whole entry, looked up): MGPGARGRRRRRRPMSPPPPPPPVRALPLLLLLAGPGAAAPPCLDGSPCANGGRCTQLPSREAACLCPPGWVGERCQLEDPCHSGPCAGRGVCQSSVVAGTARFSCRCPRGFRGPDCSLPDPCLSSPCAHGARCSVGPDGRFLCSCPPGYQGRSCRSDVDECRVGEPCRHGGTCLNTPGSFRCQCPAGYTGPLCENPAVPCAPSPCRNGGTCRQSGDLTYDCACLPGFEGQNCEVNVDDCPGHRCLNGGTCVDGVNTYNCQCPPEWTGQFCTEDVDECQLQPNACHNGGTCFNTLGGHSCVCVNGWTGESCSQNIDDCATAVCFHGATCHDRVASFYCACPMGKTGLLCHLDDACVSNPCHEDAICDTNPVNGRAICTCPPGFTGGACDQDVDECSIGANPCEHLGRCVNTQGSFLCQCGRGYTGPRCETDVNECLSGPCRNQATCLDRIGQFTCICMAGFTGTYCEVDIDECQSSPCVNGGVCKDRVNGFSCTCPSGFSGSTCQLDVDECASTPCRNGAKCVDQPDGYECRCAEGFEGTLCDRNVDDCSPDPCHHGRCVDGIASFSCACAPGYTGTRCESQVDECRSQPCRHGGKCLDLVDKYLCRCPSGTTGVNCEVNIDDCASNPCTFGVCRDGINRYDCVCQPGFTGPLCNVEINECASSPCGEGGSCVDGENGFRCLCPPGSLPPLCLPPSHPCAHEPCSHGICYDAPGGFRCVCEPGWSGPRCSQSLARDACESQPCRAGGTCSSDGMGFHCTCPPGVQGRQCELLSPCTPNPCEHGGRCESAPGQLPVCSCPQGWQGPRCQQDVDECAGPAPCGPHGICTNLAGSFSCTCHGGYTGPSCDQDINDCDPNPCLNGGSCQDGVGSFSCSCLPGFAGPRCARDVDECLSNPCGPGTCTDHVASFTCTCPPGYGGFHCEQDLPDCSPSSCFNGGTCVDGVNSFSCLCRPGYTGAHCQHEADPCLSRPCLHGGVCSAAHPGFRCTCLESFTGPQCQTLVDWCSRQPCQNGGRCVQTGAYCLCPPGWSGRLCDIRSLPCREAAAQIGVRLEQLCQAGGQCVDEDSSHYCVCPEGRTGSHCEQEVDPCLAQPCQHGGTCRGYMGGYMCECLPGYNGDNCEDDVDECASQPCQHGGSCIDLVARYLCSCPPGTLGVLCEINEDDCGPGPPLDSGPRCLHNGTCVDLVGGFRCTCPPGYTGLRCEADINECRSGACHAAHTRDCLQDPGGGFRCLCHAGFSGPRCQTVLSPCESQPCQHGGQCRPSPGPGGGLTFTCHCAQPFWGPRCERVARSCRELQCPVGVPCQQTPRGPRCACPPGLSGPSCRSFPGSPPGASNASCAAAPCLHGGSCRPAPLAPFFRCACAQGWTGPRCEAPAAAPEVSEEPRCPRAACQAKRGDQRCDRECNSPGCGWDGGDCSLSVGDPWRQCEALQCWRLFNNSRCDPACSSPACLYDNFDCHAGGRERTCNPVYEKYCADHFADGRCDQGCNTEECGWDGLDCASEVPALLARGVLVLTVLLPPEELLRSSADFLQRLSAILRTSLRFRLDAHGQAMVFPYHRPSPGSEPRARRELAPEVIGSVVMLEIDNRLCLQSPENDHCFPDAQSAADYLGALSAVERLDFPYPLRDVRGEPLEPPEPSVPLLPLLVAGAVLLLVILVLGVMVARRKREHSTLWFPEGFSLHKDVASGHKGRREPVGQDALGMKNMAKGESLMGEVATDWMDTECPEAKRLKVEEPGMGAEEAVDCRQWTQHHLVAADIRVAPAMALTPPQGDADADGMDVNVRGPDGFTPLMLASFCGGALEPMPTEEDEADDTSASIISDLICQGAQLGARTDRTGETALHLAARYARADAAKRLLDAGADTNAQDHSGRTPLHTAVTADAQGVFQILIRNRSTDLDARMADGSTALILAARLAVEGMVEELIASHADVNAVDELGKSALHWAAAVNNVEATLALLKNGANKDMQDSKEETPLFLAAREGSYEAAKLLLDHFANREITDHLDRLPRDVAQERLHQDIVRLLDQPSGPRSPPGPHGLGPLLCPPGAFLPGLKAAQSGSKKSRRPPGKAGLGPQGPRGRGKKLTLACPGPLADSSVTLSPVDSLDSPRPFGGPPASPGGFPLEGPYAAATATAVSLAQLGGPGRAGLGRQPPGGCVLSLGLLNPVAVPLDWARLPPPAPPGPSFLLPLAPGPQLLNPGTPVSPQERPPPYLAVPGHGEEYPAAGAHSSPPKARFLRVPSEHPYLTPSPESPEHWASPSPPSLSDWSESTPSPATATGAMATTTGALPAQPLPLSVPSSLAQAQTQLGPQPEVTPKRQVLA

[20] = small-molecule microarray binders of probe aEGFR, primary screen, biochemical, biotinylated probe, 635/667 nm fluorescence (AID 1097); settings: higher = more signal;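 further: probe is a biotinylated anti-EGFR antibody binding compounds printed on slides; score combines fluorescence near 667 nm and signal to noise of each spot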

Row | Compound | composite z-score [1] | composite z-score [2] | composite z-score [3] | composite z-score [4] | composite z-score [5] | composite z-score [6] | composite z-score [7] | z-score [8] | composite z-score [9] | composite z-score [10] | composite z-score [11] | z-score [12] | z-score [13] | z-score [14] | composite z-score [15] | z-score [16] | composite z-score [17] | composite z-score [18] | composite z-score [19] | composite z-score [20]
1 | CCCCCCCCCCC(O)C1C=CC2C(=O)N(C)C(=O)C2N1Nc1ccccc1 (stereo not given) | 0.889 | 0.149 | -0.229 | -1.07 | -0.932 | 0.0962 | -0.101 | 0.767 (inactive) | -0.191 | -0.469 | -1.19 | 0.875 (inactive) | -1.53 (inactive) | 0.882 (inactive) | 0.8 | -1.87 (inactive) | -0.405 | -0.387 | -1.4 | -0.247
2 | O=C(NCC(F)(F)F)[C@@H]1c2ccccc2C(=O)N(Cc2cc(C(F)(F)F)cc(C(F)(F)F)c2)[C@H]1c1ccc(CO)cc1 | -0.381 | -0.147 | -0.203 | -0.155 | 0.154 | 1.73 | 1.25 | -0.884 (inactive) | -0.192 | -0.0296 | 0.648 | 0.338 (inactive) | 0.459 (inactive) | -0.359 (inactive) | 1.04 | 0.955 (inactive) | -0.217 | 0.148 | -0.122 | -0.219
3 | C[C@H]1C2[C@H](Cc3ccccc3)NC(=O)[C@]23C(=O)N[C@@H](Cc2ccccc2)C(=O)N2CCC[C@H]2C(=O)NC/C=C/CC/C=C/C3[C@@H]2O[C@]12C (stereo not given in full) | 0.0522 | 0.483 | -0.129 | 0.75 | 0.237 | 0.0519 | 1.03 | 1.28 (inactive) | 0.101 | -0.0618 | 1.05 | -0.501 (inactive) | -0.36 (inactive) | -0.441 (inactive) | 1.7 | -0.269 (inactive) | -0.0666 | 0.79 | 0.977 | -0.135
4 | COc1ccc(CCNC(=O)[C@@]2(C)c3ccccc3C(=O)N(Cc3ccc(OC(F)(F)F)cc3)[C@H]2c2ccc(CO)cc2)cc1 | -1.45 | 0.197 | -0.0211 | 0.0093 | 0.484 | 0.41 | 1.12 | -4.33 (inactive) | 0.122 | -0.679 | 1.55 | -0.219 (inactive) | -0.553 (inactive) | 0.997 (inactive) | 2.25 | -0.663 (inactive) | -0.403 | 1.11 | 0.743 | 0.686
5 | CCCCN1CC=CC23O[C@@H]4/C=C\CCCOC(=O)C4[C@H]2C(=O)N(CCCCCCO)[C@@H]3C1=O (stereo not given in full) | 0.179 | -0.619 | -0.144 | -0.785 | -0.868 | 2.04 | 1.15 | -1.38 (inactive) | -1.09 | -0.0994 | 0.988 | -0.917 (inactive) | -0.818 (inactive) | -0.771 (inactive) | 3.56 | 1.79 (inactive) | -0.19 | -0.676 | -0.0185 | -0.262
6 | C=C[C@@H](CO)NS(=O)(=O)c1ccc(Br)cc1 | 0.265 | -0.066 | -0.22 | -0.426 | -1.14 | -0.361 | -0.14 | -1.84 (inactive) | -0.257 | -0.156 | -0.635 | -3.08 (inactive) | -3.63 (inactive) | -1.27 (inactive) | -0.361 | 3.54 (inactive) | -0.24 | -0.275 | -1.85 | -0.164
7 | C[C@]1(C(=O)NC2CC2)c2ccccc2C(=O)N(Cc2cc(F)cc(C(F)(F)F)c2)[C@H]1c1ccc(CO)cc1 | -0.364 | -0.035 | -0.116 | -0.636 | -1.13 | 1.72 | 1.37 | -1.05 (inactive) | -0.527 | -0.256 | 1.52 | 0.257 (inactive) | -0.194 (inactive) | 0.217 (inactive) | 3.29 | 0.299 (inactive) | -0.188 | -0.104 | 0.518 | -0.312
8 | C=C(COC)/C(=C/C[C@@H](OC(C)=O)c1cccc(OCCO)c1)c1cnc2ccccc2c1 | 0.305 | -0.116 | -0.076 | 0.826 | 1.63 | 0.679 | 1.18 | 3.42 (inactive) | 0.134 | -0.214 | 1.38 | -2.07 (inactive) | -6.62 (inactive) | -1.38 (inactive) | 1.07 | 1.03 (inactive) | 0.0303 | 0.822 | 1.04 | -0.0653
9 | C=CCC(OC(C)=O)[C@@H]1[C@@H](N(Cc2ccc(-c3ccccc3)cc2)C(=O)Cc2ccc(OC)cc2)c2cc(OCCCO)ccc2N1C(=O)Cc1ccc(OC)cc1 (stereo not given in full) | 0.169 | 0.414 | -0.0363 | 0.479 | -0.076 | 0.851 | 0.0142 | -1.5 (inactive) | 0.195 | 0.411 | 0.622 | -0.0563 (inactive) | 0.68 (inactive) | -0.753 (inactive) | 0.436 | -0.553 (inactive) | 0.0717 | -0.19 | -0.209 | 0.0101
10 | O=C(c1ccccc1)N1Cc2ccccc2C[C@@]2(N=C(c3ccc(OCCCO)cc3)O[C@H]2c2ccccc2)C1=O | -0.302 | 0.564 | -0.0538 | 0.458 | 1.13 | 1.05 | 1.21 | -3.39 (inactive) | 0.229 | 0.201 | 1.54 | -0.68 (inactive) | -10.3 (active) | 5.51 (inactive) | 2.81 | -0.231 (inactive) | -0.0982 | 1.73 | 1.09 | 0.024
